Screens from PubChem BioAssay.
Shiga inhibitor = blocks Shiga toxin action in Vero cells | Vero cells, Shiga toxin protein synthesis inhibition reporter | inhibition, % at 38.7 µM | 9.2% of 290,000 active | AID 2315; in the data active = inhibition mostly above about 28%, no sharp cut-off; inactive = mostly below about 43%
LmPK inhibitor = inhibitors of Leishmania mexicana pyruvate kinase; purified LmPK, Kinase-Glo ATP luminescence, 1 h; Potency, µM (titrated, usually from 57.5 µM), most hits filed as inhibitors; 0.37% of 290,000 active
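Pyruvate kinase activity monitored as ATP production (luciferase luminescence). Conditions: 0.1 nM enzyme, 0.5 mM PEP, 0.1 mM ADP, 1 h, RT; normalized against uninhibited and no-enzyme wells.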
Tb PYK inh = T. brucei pyruvate kinase inhibition | 0.12% of 410,000 active | TbPYK enzyme, Kinase-Glo Plus ATP luminescence, 45 min | Potency, µM (series often up to 76.8 µM), hits mostly inhibitors | Q57TT1; note: nearly all actives have a fitted effect of over 50% in size
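Quantitative HTS: titrated library compounds versus trypanosomal pyruvate kinase in TEA buffer (pH 7.2) containing KCl, MgCl2, BSA and Tween-20. Reactions were initiated with ADP, 130 uM final. Kinase-Glo Plus luminescence was read after 45 min at RT.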
RE007 growth inh = less growth of the S. pombe RE007 Vpr strain. S. pombe RE007 Vpr strain, BacTiter-Glo ATP luminescence, 24 h. Potency, µM (titrated, usually from 92.2 µM), most hits filed as inhibitors. 0.21% of 360,000 active. AID 651644; active = well fitted falling curve with a large enough effect; inconclusive = small, poorly fitted or top-dose-only effect; inactive = no such curve, though single readings can be large or run the other way; note: nearly all actives have a fitted effect of over 50% in size
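Fission yeast RE007 carrying one integrated HIV-1 vpr copy, seeded at OD 0.01 in PMG+AL medium with 23 nL pinned compound. Grown 24 h at 30 degrees; viability read by BacTiter-Glo luminescence after 5 min.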
CHX counter = affects cycloheximide protein synthesis inhibition readout, counter-screen. cell reporter, cycloheximide protein synthesis inhibition counterscreen. max response, %. 12% of 300,000 active. AID 2314; in the data active = max response mostly above about 13%, no sharp cut-off; inactive = mostly below about 14%; note: read at 38.3 µM for the half of the compounds with a filed dose
FBPA Giardia inh = Giardia lamblia aldolase inhibition; A8B2U2; purified Giardia FBPA; Potency, µM (highest dose often 59.6 µM), actives largely listed as inhibitors; 0.71% of 290,000 active; AID 2451; note: nearly all actives have a fitted effect of over 55% in size
Target sequence (A8B2U2 whole entry, looked up): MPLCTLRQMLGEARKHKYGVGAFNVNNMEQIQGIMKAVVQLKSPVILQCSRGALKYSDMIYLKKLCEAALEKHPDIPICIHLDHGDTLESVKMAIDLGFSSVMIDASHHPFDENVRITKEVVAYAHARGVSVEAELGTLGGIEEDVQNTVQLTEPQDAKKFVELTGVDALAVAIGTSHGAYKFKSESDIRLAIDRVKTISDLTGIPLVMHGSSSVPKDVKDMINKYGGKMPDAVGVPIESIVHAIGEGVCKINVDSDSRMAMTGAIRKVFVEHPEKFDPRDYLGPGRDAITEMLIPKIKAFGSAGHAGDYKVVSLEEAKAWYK
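40 nM FBPA preincubated 10 min at RT with compound (up to 57.5 uM final), then substrate plus GAPDH/TPI/NAD/arsenate coupling and diaphorase/resazurin added. Fluorescence read after 20 min at RT, 525/598 nm.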
A number is an active result. The sample as a whole holds a higher share of hits than the screen did. Unless noted, calls come from the whole dose curve; as a rule, active = well fitted curve in the direction sought with a large enough effect; inconclusive = small, poorly fitted or top-dose-only effect, or another doubt; inactive = no such curve, though single readings can be large; an effect the other way counts as inactive or inconclusive.

What do the screens show for `CCCOc1ccc(N2C(=O)CC(N3CCC(C(=O)OCC)CC3)C2=O)cc1` (configuration not stated)?
Shiga inhibitor: inactive; LmPK inhibitor: inactive; Tb PYK inh: inactive; RE007 growth inh: 5.6µM; CHX counter: inactive; FBPA Giardia inh: inactive

What do the screens show for `Cn1cc(Br)c(C(=O)Nc2c(F)c(F)c(F)c(F)c2F)n1`?
Shiga inhibitor: inactive; LmPK inhibitor: inactive; Tb PYK inh: inactive; RE007 growth inh: inactive; CHX counter: inactive; FBPA Giardia inh: inactive

What do the screens show for `O=C(C1CCC1)N1CCc2cc(S(=O)(=O)NCc3ccc(F)cc3)ccc21`?
Tb PYK inh: inactive

How did CCc1ccc(-c2csc(-c3c[nH]c4ccccc34)n2)cc1 do in these assays?
Shiga inhibitor: 38; LmPK inhibitor: inactive; Tb PYK inh: inactive; RE007 growth inh: inactive; CHX counter: 62; FBPA Giardia inh: inactive

Results for COc1ccc(N=Cc2c[nH][nH]c2=O)cc1 ?
Shiga inhibitor: inactive; LmPK inhibitor: inactive; Tb PYK inh: inactive; RE007 growth inh: inactive; CHX counter: inactive; FBPA Giardia inh: inactive

What do the screens show for `CC(/C=N/NC(=O)c1cc(C(C)C)[nH]n1)=C\c1ccccc1`?
Shiga inhibitor: inactive; LmPK inhibitor: inactive; Tb PYK inh: inactive; RE007 growth inh: inactive; CHX counter: inactive; FBPA Giardia inh: inactive

Results for S=C(NCCc1ccccc1)N1CCc2ccccc2C1 ?
Shiga inhibitor: 116; LmPK inhibitor: inactive; Tb PYK inh: inactive; RE007 growth inh: inactive; CHX counter: 67; FBPA Giardia inh: inactive

How did O=C(NNc1nc2cc3c(cc2s1)OCO3)c1ccc(F)cc1 do in these assays?
Shiga inhibitor: 68; LmPK inhibitor: inactive; Tb PYK inh: inactive; RE007 growth inh: inactive; CHX counter: 24; FBPA Giardia inh: inactive

What do the screens show for `N#C/C(=C/c1ccncc1)c1nc2ccccc2s1`?
Shiga inhibitor: 44; LmPK inhibitor: inactive; Tb PYK inh: inactive; RE007 growth inh: inactive; CHX counter: 30; FBPA Giardia inh: inactive

Results for O=C(Cc1ccc([N+](=O)[O-])cc1)N1N=C(c2ccncc2)CC1(O)C(F)(F)F (configuration not stated) ?
Shiga inhibitor: inactive; LmPK inhibitor: inactive; Tb PYK inh: inactive; RE007 growth inh: inactive; CHX counter: inactive; FBPA Giardia inh: inactive

What do the screens show for `COc1cccc(-c2cc3nc4c(c(N5CCC6(CC5)OCCO6)n3n2)CCC4)c1`?
Shiga inhibitor: inactive; LmPK inhibitor: inactive; Tb PYK inh: inactive; RE007 growth inh: inactive; CHX counter: inactive; FBPA Giardia inh: inactive

What do the screens show for `COc1ccc(CC(=O)Nc2cccc(-c3cn4ccccc4n3)c2)cc1`?
Shiga inhibitor: active; LmPK inhibitor: inactive; Tb PYK inh: inactive; RE007 growth inh: inactive; CHX counter: 46.1; FBPA Giardia inh: inactive

How did CCc1ccc(C2=NN(S(C)(=O)=O)C(c3cccs3)C2)cc1 (configuration not stated) do in these assays?
Shiga inhibitor: 88; LmPK inhibitor: 22µM; Tb PYK inh: inactive; RE007 growth inh: inactive; CHX counter: 65; FBPA Giardia inh: inactive

What do the screens show for `O=C(COC(=O)c1cccs1)c1ccccc1`?
Shiga inhibitor: 78; LmPK inhibitor: 14µM; Tb PYK inh: inactive; RE007 growth inh: inconclusive; CHX counter: 42; FBPA Giardia inh: inactive

What do the screens show for `COc1cccc(CNC(=O)CN2C(=O)N(c3cc(C)ccc3C)S(=O)(=O)c3ccccc32)c1OC`?
Tb PYK inh: inactive

What do the screens show for `C[C@H](CO)N1C[C@H](C)[C@@H](CN(C)Cc2ccncc2)OCc2cnnn2CCCC1=O`?
Tb PYK inh: inactive; RE007 growth inh: inactive

What do the screens show for `Cc1ccc(C(=O)NCCSC(C)(C)C)cc1`?
Shiga inhibitor: inactive; LmPK inhibitor: inactive; Tb PYK inh: inactive; RE007 growth inh: inactive; CHX counter: 43.3; FBPA Giardia inh: inactive

Results for Cc1ccccc1-n1c(C)cc(/C=C2/C(=N)N3C(c4ccccc4)=CSC3=NC2=O)c1C ?
Shiga inhibitor: inactive; LmPK inhibitor: inactive; Tb PYK inh: inactive; RE007 growth inh: inactive; CHX counter: inactive; FBPA Giardia inh: inactive

What do the screens show for `Cc1ccccc1CC1(CO)CCCN(C(=O)CCC(=O)c2ccccc2)C1` (configuration not stated)?
Shiga inhibitor: inactive; LmPK inhibitor: inactive; Tb PYK inh: inactive; RE007 growth inh: inactive; CHX counter: inactive; FBPA Giardia inh: inactive

How did Oc1ccc(C[C@H]2CNC(=S)N2CC2CCCN2C[C@H](Cc2ccccc2)N2C[C@H](Cc3ccc(O)cc3)N(CC3CCCCC3)C2=S)cc1 (some centres not stated) do in these assays?
Tb PYK inh: inactive; RE007 growth inh: inactive

How did O=C(NC(c1ccc2c(c1)OCO2)c1ccccn1)C1CCN(CCOc2ccccc2)CC1 (configuration not stated) do in these assays?
Tb PYK inh: inactive; RE007 growth inh: inactive
